Our source for the growth values is PubChem BioAssay (NCI).

Each structure is given as a SMILES string. This is part of a sample that, as a whole, favours compounds with a hit. Of some 83,000 tested, about 20% had one in any assay.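 How to read the values: 0–100, growth inhibition (40 = 60% inhibited); 0, no net growth; -100 to 0, cell death (-40 = 40% of starting cells died; -100 = all dead).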 Values without a mark were called inactive. Activity calls are given as the source filed them. Rule for the calls: active = growth percent below 10; inactive = the rest.

What all share (assay): NCI-60 one-dose screen, 48 h (100 = growth as untreated, 0 = no growth, -100 = all killed)
The subject of assay [1] is T-47D breast. Particulars: 10 µM.
For assay [2], the system named is BT-549 breast. Particulars: 10 µM unless noted.
Assay [3] has as its system MDA-MB-435 melanoma. Particulars: 10 µM unless noted.
The test system of assay [4] is SW-620 colon. The note with it: 10 µM unless noted.
Assay [5] concerns MCF7 breast. The note with it: 10 µM unless noted.
Assay [6] deals with HCT-116 colon. Particulars: 10 µM unless noted.
In assay [7] the test system is HCC-2998 colon. The note with it: 10 µM unless noted.
Assay [8] concerns KM12 colon. The note with it: 10 µM unless noted.

Consider `O=C1/C(=C/c2ccc(Cl)cc2)CN(Cc2cn(CCCNc3ccnc4cc(Cl)ccc34)nn2)C/C1=C\c1ccc(Cl)cc1`, for which the growth in assay [1] is -10.8% (active); in assay [2] it was -87.6% (active); in assay [3] it was -86.7% (active); in assay [4], -75.6% (active); in assay [5], -97.9% (active); in assay [6] it was -64.4% (active). Further, the figures for the growth in assay [7] and in assay [8] were -88% (active) and -75.1% (active), respectively.
On to `O=[N+]([O-])c1ccc(C=C2C(Cl)=C(Cl)C(Cl)=C2Cl)cc1`, for which the growth in assay [1] is 47.8%; in assay [2] it was 97.7%; in assay [3], 76.1%; in assay [4] it was -59.9% (active); in assay [5], 34.8%; in assay [6], -11% (active). Further, the growth in assay [8] is 73.7%.
Regarding `O=C1C(N2CCOCC2)=Cc2cccc3cccc1c23`, the growth in assay [1] was 86.6%; in assay [2] it was 109%; in assay [3], 102%; in assay [4] it was 98.3%; in assay [5], 66.2%; in assay [6] it was 94.7%. Besides, in assay [8], the growth was 95.8%.
In the case of `Cc1ccc2nc(NC(=O)CSC(=S)N3CCN(Cc4ccccc4)CC3)sc2c1`, the growth in assay [1] is -32.5% (active); in assay [2], -55.4% (active); in assay [3], -38.5% (active); in assay [4] it was -84.7% (active); in assay [5] it was -71.2% (active); in assay [6], -54.9% (active). Also, the growth in assay [8] was -92.7% (active).
In the case of `COc1ccc(-c2csc3c2-n2cccc2C3=O)cc1O`, the growth in assay [1] is 79.6%; in assay [2] it was -26.2% (active); in assay [3], -57.1% (active); in assay [4], 20.2%; in assay [5], 5.97% (active); in assay [6], -9.12% (active). The growth in assay [8] was -2.75% (active).
As for `CC(=O)Nc1ccc(Sc2ccc([N+](=O)[O-])o2)cc1`, the growth in assay [1] was -34.3% (active); in assay [2], 32.6%; in assay [3], 9.62% (active); in assay [4], -76.5% (active); in assay [5], 26.9%; in assay [6], -82% (active). In assay [8], the growth is 56.8%.
In the case of `N#Cc1c(O)c2c(c(O)c1C#N)C(=O)c1ccccc1C2=O`, the growth in assay [1] was 23.2%; in assay [2], 69.1%; in assay [3], -91.2% (active); in assay [4], 8.21% (active); in assay [5], 46.2%; in assay [6], 1.88% (active). The growth in assay [7] is 34.5%; in assay [8] it was 73.4%.
As to `Cc1cc(=O)oc2c1ccc1oc(C(=O)c3ccccc3)c(C)c12`, the growth in assay [1] was 76.3%; in assay [2], 101%; in assay [3] it was 95.8%; in assay [4] it was 92.2%; in assay [5] it was 69.4%; in assay [6], 83.5%. In assay [8], the growth is 73.2%.
`CCOC(=O)c1cc2c(n(C)c1=O)-c1cnn(-c3ccc(OC)cc3)c1CC2`: the growth in assay [1] was 82.8%; in assay [2], 101%; in assay [3], 92.6%; in assay [4], 119%; in assay [5], 97.2%; in assay [6], 108%. For the same molecule, the values for the growth in assay [7] and in assay [8] were 120% and 112%, respectively.
Consider `Cc1ccc(N=c2nc3sc4c(C)ccc(C)c4n3c(N)c2C#N)cc1`, for which the growth is 90.8% in assay [1]; 97.2% in assay [2]; 110% in assay [3]; 105% in assay [4]; 88.3% in assay [5]; 94.4% in assay [6]. Besides, the values for the growth in assay [7] and in assay [8] were 110% and 97.7%, respectively.
In the case of `COc1cccc(Nc2nc(NCCO)c3ccccc3n2)c1`, the growth was 75.2% in assay [1]; 72.9% in assay [2]; 72.3% in assay [3]; 64.5% in assay [4]; 76.8% in assay [5]; 72.1% in assay [6]. Besides, the growth in assay [7] is 87.5%; in assay [8], 51.2%.
For the molecule `CC(=O)OC[C@]1(C)C=C2C(=O)[C@](C)(O)C3(CC3)C(C)=C2[C@H]1OC(C)=O`, the growth in assay [1] is 73.6%; in assay [2], 72.6%; in assay [3], 95.4%; in assay [4], 88.2%; in assay [5], 57.1%; in assay [7], 81.8%. Besides, in assay [8], the growth is 78.4%.
On to `NS(=O)(=O)c1cc(Br)c2c(c1)S(=O)(=O)NCN2`, for which the growth in assay [1] is 102%; in assay [2], 108%; in assay [3], 105%; in assay [4] it was 109%; in assay [5], 97.4%; in assay [6] it was 108%. The growth in assay [8] was 96.9%.
With `Clc1ccc2c(N3CCN(c4ccnc(NC5CCCCC5)n4)CC3)ccnc2c1`, the growth is 26.1% in assay [1]; 71.1% in assay [2]; 42.7% in assay [3]; 33.7% in assay [4]; 26.5% in assay [5]; 29.2% in assay [7]. For the same molecule, the growth in assay [8] was 35.5%.
Turning to `COc1ccc(C(=O)C2=CC(=O)C(=O)C2)cc1OC`, the growth in assay [1] is 99.7%; in assay [2], 93.8%; in assay [3], 106%; in assay [4], 107%; in assay [5] it was 95.9%; in assay [7], 108%. Further, the growth in assay [8] is 106%.
As for `CSc1nnc(-c2sc3nnc(-c4ccccc4)c(-c4ccccc4)c3c2O)o1`, the growth is 75% in assay [1]; 74.1% in assay [2]; 88.4% in assay [3]; 92.5% in assay [4]; 83.5% in assay [5]; 60.9% in assay [6]. In assay [8], the growth was 72.9%.
Consider `N#CCCN1CCN(CCC#N)C1=S`, for which the growth in assay [1] is 108%; in assay [2], 99.6%; in assay [3], 106%; in assay [4] it was 101%; in assay [5], 101%; in assay [6] it was 101%. Further, the growth in assay [8] is 109%.
Consider `O=C1C(OCCOc2ccccc2)=C(OCCOc2ccccc2)C(=O)c2ccccc21`, for which the growth in assay [1] is 78.2%; in assay [2], 27.4%; in assay [3] it was 75.8%; in assay [4] it was 45.1%; in assay [5], 64%; in assay [6], 26%. In assay [8], the growth is 57.8%.
As to `Cc1nn2c(-c3nc4ccc(Cl)cc4[nH]3)c(-c3ccc(F)cc3)nc2s1`, the growth is 91.2% in assay [1]; 102% in assay [2]; 99.7% in assay [3]; 91.2% in assay [4]; 81.2% in assay [5]; 99.2% in assay [7]. In addition, the growth in assay [8] was 89.4%.
Consider `O=C(CCCCCCC(=O)Nc1ccc2c(c1)/C(=C/c1ccc[nH]1)C(=O)N2)NO`, for which the growth in assay [1] is -0.107% (active); in assay [2], 29.7%; in assay [3], -1.97% (active); in assay [4], -27% (active); in assay [5], 17.2%; in assay [7], 3.74% (active). Further, the growth in assay [8] was -14.4% (active).
Take `CCOC(=O)c1c(-c2cc(OC)c(OC)c(OC)c2)csc1N`: the growth in assay [1] is 94%; in assay [2], 117%; in assay [3] it was -1.03% (active); in assay [4] it was 76.6%; in assay [5], 78.1%; in assay [6] it was 90.4%. For the same molecule, in assay [8], the growth was 64.2%.
In the case of `O=S(=O)(/N=C1C=C/C(=N\S(=O)(=O)c2ccccc2)c2ccccc2\1)c1ccccc1`, the growth was 93.1% in assay [1]; 104% in assay [2]; 0.648% (active) in assay [3]; 112% in assay [4]; 84.1% in assay [5]; 94.5% in assay [6]. In assay [8], the growth was 101%.
Turning to `O=C(N/N=C/c1ccc(F)cc1)c1[nH]c2ccc(I)cc2c1-c1ccccc1`, the growth is 48.4% in assay [1]; 20.1% in assay [2]; -24% (active) in assay [3]; 33.3% in assay [4]; 14.3% in assay [5]; 14.8% in assay [6]. The growth in assay [8] is 5.42% (active).
For the molecule `Clc1ccc(Nc2ccnc(N3CCN(c4ccnc5cc(Cl)ccc45)CC3)n2)cc1`, the growth in assay [1] was 15.2%; in assay [2], 52.2%; in assay [3] it was 13.3%; in assay [4], 48.5%; in assay [5], 17.5%; in assay [7], 64.7%. For the same molecule, the growth in assay [8] is 36.8%.
As to `COCCOC1=C(Cl)C(=O)c2ccccc2C1=O`, the growth was -49% (active) in assay [1]; -23% (active) in assay [2]; 4.68% (active) in assay [3]; -3.69% (active) in assay [4]; 15.4% in assay [5]; -13.5% (active) in assay [6]. Besides, the growth in assay [8] is -41.7% (active).
`O=[N+]([O-])c1ccc2nc(N/N=C/c3ccc(O)cc3)sc2c1`: the growth in assay [1] was 35.1%; in assay [2] it was 28.6%; in assay [3], 47.7%; in assay [4], 63.7%; in assay [5], 57.9%; in assay [6], 23.3%. Also, the growth in assay [8] was 33.4%.
With `COc1ccc(-c2[nH]ncc2Nc2cc(OC)c(OC)c(OC)c2)cc1`, the growth in assay [1] is 18%; in assay [2], 27.3%; in assay [3], -11.7% (active); in assay [4] it was 32.4%; in assay [5], 23.1%; in assay [6] it was 35.5%. Moreover, the growth in assay [8] is 32.5%.
